# Measurements as given in ChEMBL document CHEMBL3988442, “University of Dundee, Small-Polar-MMV Screening Library” (2021).
# Legend:
# [1] = target: T1, Aspartate--tRNA(Asp/Asn) ligase (Mycobacterium tuberculosis (strain ATCC 25618 / H37Rv)) (UniProt P9WFW3); assay: Assay for Asp RNA synthetase-1 from Mycobacterium tuberculosis; type: functional; parameters: scale not given: direction of the effect not stated beside the values; conditions: 30 µM; note: in the data most compounds retested in dose-response had high values
# T1 sequence (whole entry): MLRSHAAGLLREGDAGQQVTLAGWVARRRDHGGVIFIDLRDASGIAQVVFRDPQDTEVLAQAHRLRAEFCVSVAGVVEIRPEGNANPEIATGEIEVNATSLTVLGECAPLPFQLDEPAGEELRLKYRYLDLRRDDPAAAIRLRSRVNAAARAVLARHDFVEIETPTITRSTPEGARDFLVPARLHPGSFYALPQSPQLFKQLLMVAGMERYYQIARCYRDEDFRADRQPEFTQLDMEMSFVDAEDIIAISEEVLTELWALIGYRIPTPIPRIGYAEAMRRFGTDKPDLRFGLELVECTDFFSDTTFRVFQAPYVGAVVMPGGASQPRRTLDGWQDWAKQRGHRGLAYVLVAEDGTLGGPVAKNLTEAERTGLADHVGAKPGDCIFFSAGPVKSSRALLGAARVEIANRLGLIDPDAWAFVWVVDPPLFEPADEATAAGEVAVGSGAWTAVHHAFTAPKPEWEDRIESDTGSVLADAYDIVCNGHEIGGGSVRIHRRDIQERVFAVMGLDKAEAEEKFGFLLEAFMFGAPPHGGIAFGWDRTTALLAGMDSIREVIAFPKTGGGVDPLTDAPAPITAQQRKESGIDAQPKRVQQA
# [2] = target: Shiga toxin 2 (Escherichia coli O157:H7) (UniProt P09385+P09386); assay: E. coli 0.157:H7 Shiga Toxin SOP - stx2 screening assay; type: functional; parameters: scale not given: direction of the effect not stated beside the values; conditions: 30 µM
Compound,Percent Effect [1] [%],Percent Effect [2] [%]
CN1CCOC(CNC(=O)CCCOCCc2ccccc2)C1 (centres undefined),-3.72,1.69
O=C(Cn1nc(-c2ccc(F)cc2)oc1=O)Nc1ccccc1,-1.5,-19.2
CCOC[C@@H]1CCC[C@@]12CN(Cc1nccs1)CCO2,-0.28,13.3
CC(C)(C)c1nc(CN2CCC(c3nc4cc(Cl)ccc4o3)CC2)no1,-2.4,-14.9
CCc1csc(CCNC(=O)C2CC(=O)N(C(C)C)C2)n1 (centres undefined),-1.9,-30.4
CCN(CC)C(=O)c1ccn(COc2ccccc2)n1,-2.64,4.36
COc1ccc(CNCCc2cc(F)cc3c2OCOC3)cc1O,3.65,-23.1
Cc1ccc(-n2nnc(C(=O)Nc3cc(C)nn3C)c2C2CC2)cc1,-2.8,34.4
CCc1nc(CN2CCCN(C(=O)c3cn[nH]c3CC)CC2)cs1,-1.54,-78.4
Cn1cc(-c2ncnc3c2CCN(C(=O)N2CCOCC2)CC3)cn1,-8.2,-1.95
Cc1c(Br)cccc1C(=O)NC(C)CN1CCCC1=O (centres undefined),-1.01,1.67
Cc1ccc(C2C3=C(COC3=O)Nc3[nH]nc(C)c32)cc1C (centres undefined),-4.73,-11.4
CCN(C(=O)CS(=O)(=O)Cc1cc(Cl)c2c(c1)OCCCO2)C1CC1,-0.343,4.47
CN1CC(c2ccccc2)CC12CCN(C(=O)c1c(Cl)cnn1C)CC2 (centres undefined),-1.22,17
O=C(CCCc1nc2ccccc2[nH]1)N1CCCC(n2cccn2)C1 (centres undefined),0.834,3.01
CC(CN1CCOCC1)NC(=O)N(C)Cc1ccc(Cl)s1 (centres undefined),1.38,-12.6
O=C(CCn1cncn1)NC1(c2cccc(Br)c2)CCC1,8.08,-21.1
CC(O)CN1CCN(Cc2csc(-c3ncccn3)n2)CC1 (centres undefined),2.19,-19.8
COCCN1CCN(C(=O)C2CC=CC2)Cc2cccnc21,-1.63,-23.9

Compound,Percent Effect [1] [%],Percent Effect [2] [%]
CCc1nc(CN(Cc2cccs2)CC2CCCO2)no1 (centres undefined),2.75,15
Cc1ccc(CN(C)CC(=O)NC2(C)CCS(=O)(=O)C2)cc1 (centres undefined),1.84,-25.3
O=C(CN1CCC(c2cccc(F)c2)C1)NCc1ccco1 (centres undefined),-0.144,-21.6
Cc1ccc(CC(=O)N2Cc3nccn3CC(CN(C)C)C2)cc1 (centres undefined),1.66,5.05
CCc1nc(CN(C)CC(c2cccs2)N2CCOCC2)no1 (centres undefined),-4.22,-5.08
CN(C)C(=O)N1Cc2nnn(C)c2C(COCC2CC2)C1 (centres undefined),3.51,-35.2
CCN(CC)c1ccc(C(=O)NCc2cccnc2-n2cncn2)cn1,6,-12.3
CN1CCN(C(=O)NC2CC2)Cc2cccnc21,8.44,-32.5
Cc1nc(COc2cccc(C#N)c2)no1,-0.618,0.222
Cc1nnc(NC(=O)NC2CCOc3ccccc32)s1 (centres undefined),1.16,-1.42
COCCCN(CCOC)C(=O)Nc1ccc(C)cc1C,0.599,1.16
Cc1ccc(-c2cn[nH]c2C2CCCN(c3nccc(N)n3)C2)cc1 (centres undefined),2.79,-37.9
CCn1cc(CNC2CC(=O)N(CCc3cccc(Cl)c3)C2)cn1 (centres undefined),-2.05,-2.75
Cc1ccc(NS(=O)(=O)c2cc3c(c(C(=O)O)c2)OCCO3)c(F)c1,-2.58,-5.6
CSCC(C)(O)CNC(=O)c1ccc(Br)cc1F (centres undefined),3.26,13.2
O=C1N(CCCc2ccccc2)CCCC1(O)CNCc1ccccc1 (centres undefined),4.53,-10.3
COc1ccc(CCN2CCCC(Cn3nc(C)nc3C)C2)cc1 (centres undefined),-3.48,-52.1
CCc1nc(C2CCCN2C(=O)CCNS(C)(=O)=O)no1 (centres undefined),-7.34,-0.995
O=C(c1ccc2[nH]ccc2c1)N1CCn2cnc(COCC3CC3)c2C1,7.07,-13.5

Compound,Percent Effect [1] [%],Percent Effect [2] [%]
O=C(NCCN1CCC(c2cccs2)CC1)Nc1cccs1,-7.93,-125
CCn1ncnc1C(NC(=O)CC1CCN(C(C)C)CC1)C1CC1 (centres undefined),1.82,-13.7
CC(=O)N1CCN(c2cc(C3CN(C)CCO3)nc(C)n2)CC1 (centres undefined),0.67,-24.3
CNC(=O)CC1CCN(Cc2nc(-c3cccc(Cl)c3)oc2C)CC1,4.32,-21.3
c1cnc(N2CCOCC3(CCCN(CC4CC4)C3)C2)cn1 (centres undefined),0.0873,-8.06
Cn1c(C(F)(F)F)nn(CCNC(=O)CSCc2ccccc2)c1=O,-5.63,4.5
COCCNC(=O)c1cc2c(s1)CCN2C(=O)c1ccccc1,0.0582,-56.3
Cc1ccc(N2CCCC(NCC(=O)NCC3CC3)C2)nn1 (centres undefined),-5.2,-32.6
O=C1CC2(CCN(CC3CC3)C2)CN1c1cccc(F)c1 (centres undefined),0.607,-32.8
Cc1cnn(C2CCCN(C(=O)c3cc(C)sc3C)C2)c1 (centres undefined),-4.82,-24.8
O=C(Cc1ccc2c(c1)OCO2)N1CCCN(c2ccccc2)CC1,3.17,3.72
Cc1nc2cc(O)nn2c(C)c1CCC(=O)N(C)Cc1cscn1,8.09,4.66
CC1CCc2nc(O)c(C(=O)NCc3cccc(F)c3)cc2C1 (centres undefined),1.04,-8.04
c1cnnc(N2CCCC(NCc3ccc(-n4cccn4)cc3)C2)c1 (centres undefined),-2.36,11
COc1ccc(Cl)cc1NCC(=O)NCCc1ccccn1,-0.954,25.8
Fc1ccccc1Cc1noc(CN2CCCC(CN3CCCC3)C2)n1 (centres undefined),-0.254,11.5
Cc1cnn(CCNCc2ccc(C#N)cc2F)c1,-3.18,6.24
CCN(C)Cc1cnc(S(=O)(=O)CC)n1CCOC,-5.11,-0.758
Cc1nc(CN2CCC(N(C)Cc3noc(C4CC4)n3)C2)oc1C (centres undefined),1.48,-11
